Source: PubChem
TIM10 inh – TIM10 yeast growth inhibition; S. cerevisiae TIM10 strain growth, BacTiter-Glo luminescence, 24 h; inhibition, % at 10 µM; actives 1.4% (n = 330,000); AID 463195;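 active = inhibition of 40% or more at the single tested concentration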;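 note: wild-type TIM10 isogenic control strain grown at permissive 25 °C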
PfHsp90 set2 – inhibits growth of yeast expressing Plasmodium falciparum Hsp90; S. cerevisiae expressing PfHsp90, BacTiter-Glo ATP, 48 h; yeast lacking PDR1 and PDR3 efflux regulators; inhibition, % at 9.4 µM; AID 504621; actives 0.32% (n = 310,000);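 active = every replicate shows inhibition above about 80%, whatever the replicate mean, limit read from the data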;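 note: 0% = DMSO neutral controls and 100% = 20 µM radicicol positive controls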
SKKanGAS inh – inhibitors of SKKanGAS S. pyogenes growth in kanamycin (SK-promoter or general growth effect) | BacTiter-Glo, 6 h | inhibition, % at 7.5 µM | actives 1.3% (n = 300,000) | AID 1662;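 active = mean replicate score, as percent of positive control median, at least 50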;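 note: strain carries kanamycin resistance gene driven by streptokinase promoter and grows in 40 µg/ml kanamycin; loss of luminescence reflects streptokinase promoter inhibition or plain growth inhibition; 0% = median of DMSO wells and 100% = positive control at its reference dose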
tim10-1 inh – tim10-1 yeast growth inhibition. S. cerevisiae tim10-1 ts strain growth, BacTiter-Glo, 24 h. inhibition, % at 20 µM. actives 2.2% (n = 330,000). AID 463190;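 active = inhibition of at least 40%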;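 note: mutant grown at 25 °C; 0% = DMSO wells with yeast and 100% = wells holding no yeast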
NLRP3 yeast inh – inhibitors of NALP3 inflammasome in yeast; inhibition, % at 10 µM; actives 0.39% (n = 330,000); Yeast reconstituted NLRP3/ASC/caspase-1, beta-gal luminescence, 24 h; AID 2825;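 active = inhibition of 50% or more; inactive = inhibition below 50%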;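 note: plate controls were induced DMSO wells for no effect and uninduced yeast grown without galactose for full effect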
tim23-1 inh – inhibits growth of tim23-1 mutant yeast; actives 1.3% (n = 330,000); inhibition, % at 20 µM; S. cerevisiae tim23-1 growth, BacTiter-Glo luminescence, 24 h;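 active = growth inhibition of the mutant yeast at or above 50%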;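 note: temperature-sensitive mutant grown at 25 °C; plate controls were DMSO-treated mutant yeast for no effect and medium wells lacking yeast for full effect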
TIM10 conf – confirmation of TIM10 yeast growth inhibitors; shares compounds with TIM10 inh; S. cerevisiae tim10 strain growth, BacTiter-Glo luminescence, 24 h; inhibition, % at 10 µM; actives 63% (n = 4,600);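 active = inhibition of yeast growth at or above a set limit in either of two replicates at 10 µM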;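 note: this counterscreen used the strain with wild-type TIM10; 0% = yeast with DMSO and 100% = medium wells lacking yeast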
Numbers without * were called inactive. A selection: hits, their analogues and other compounds. The true share with any hit is near 4.5%.

Results for COc1ccc(Sc2nc(-c3ccccn3)ncc2OC)cc1 ?
TIM10 inh: 30; PfHsp90 set2: 7; SKKanGAS inh: 11; tim10-1 inh: 27; NLRP3 yeast inh: 28; tim23-1 inh: 43

Results for O=C(NC1CCc2ccccc21)c1cc(COc2ccc(F)cc2Cl)on1 (configuration not stated) ?
TIM10 inh: 68*; PfHsp90 set2: 17; SKKanGAS inh: -6; tim10-1 inh: 12; NLRP3 yeast inh: 10; tim23-1 inh: 15; TIM10 conf: -1

How did COC(=O)c1c(SCC(=O)Nc2ccc(C)c(C)c2)nc(=O)[nH]c1C do in these assays?
TIM10 inh: -12; PfHsp90 set2: 11; SKKanGAS inh: -1; tim10-1 inh: 8; NLRP3 yeast inh: -8; tim23-1 inh: 2

Results for Cc1ccc(NC(=O)c2sccc2C)nc1 ?
TIM10 inh: 10; PfHsp90 set2: 9; SKKanGAS inh: 20; tim10-1 inh: -4; NLRP3 yeast inh: 13; tim23-1 inh: -6

Results for CCOc1ccc(C(C)=O)cc1COc1ccc(-c2nnco2)cc1 ?
TIM10 inh: 0; PfHsp90 set2: -12; SKKanGAS inh: -2; tim10-1 inh: 8; NLRP3 yeast inh: 27; tim23-1 inh: 24

What do the screens show for `Cc1c(C(=O)N2CCCCC2)c(S(=O)(=O)N2c3ccccc3CC2C)c(C)n1C` (configuration not stated)?
TIM10 inh: 13; PfHsp90 set2: 4; SKKanGAS inh: -7; tim10-1 inh: 6; NLRP3 yeast inh: 2; tim23-1 inh: 13

Results for O=C(CCNS(=O)(=O)c1ccccc1C(F)(F)F)NC1CCCCCC1 ?
TIM10 inh: 7; tim10-1 inh: 2; NLRP3 yeast inh: 3; tim23-1 inh: 20

How did CCCCn1c(SCC(=O)NC(=O)Cc2ccccc2)nc2ccccc2c1=O do in these assays?
TIM10 inh: 2; PfHsp90 set2: -1; tim10-1 inh: 8; NLRP3 yeast inh: 15; tim23-1 inh: 35

What do the screens show for `CC(=O)Nc1ccc(S(=O)(=O)NC(C)c2ccccc2)cc1` (configuration not stated)?
TIM10 inh: -1; PfHsp90 set2: 8; SKKanGAS inh: -3; tim10-1 inh: 3; NLRP3 yeast inh: -9; tim23-1 inh: 11

How did CCOC(=O)C1=C(N)N2C(=O)C(C)SC2=C(C(=O)OCC)C1c1ccccc1 (configuration not stated) do in these assays?
TIM10 inh: 5; PfHsp90 set2: -12; SKKanGAS inh: 12; tim10-1 inh: 17; NLRP3 yeast inh: 15; tim23-1 inh: 22

How did S=C(Nc1ccc(Oc2ccccc2)cc1)NC1CCCCC1 do in these assays?
TIM10 inh: 40*; PfHsp90 set2: -7; SKKanGAS inh: 54*; tim10-1 inh: 25; NLRP3 yeast inh: 27; tim23-1 inh: 7; TIM10 conf: 41*

Results for O=C1c2ccccc2-c2nnc(-c3ccc(O)cc3)cc21 ?
TIM10 inh: 50*; PfHsp90 set2: 9; SKKanGAS inh: 21; tim10-1 inh: 27; NLRP3 yeast inh: 23; tim23-1 inh: 17; TIM10 conf: 31*

Results for COc1nnc(-c2ccc(N3CCOCC3)c(NC(=O)c3ccccc3)c2)c2ccccc12 ?
TIM10 inh: 40*; PfHsp90 set2: 31; SKKanGAS inh: 3; tim10-1 inh: 28; NLRP3 yeast inh: 2; tim23-1 inh: 42; TIM10 conf: 24

What do the screens show for `COc1ccc(S(=O)(=O)NCc2ccccn2)cc1NC(=O)c1ccccc1C`?
TIM10 inh: 0; PfHsp90 set2: 5; SKKanGAS inh: -4; tim10-1 inh: 17; NLRP3 yeast inh: -4; tim23-1 inh: 10

How did S=c1[nH]nc(COc2ccc(Cl)cc2)n1C1CCCCC1 do in these assays?
TIM10 inh: 40*; PfHsp90 set2: -43; SKKanGAS inh: -4; tim10-1 inh: 32; NLRP3 yeast inh: 15; tim23-1 inh: 26; TIM10 conf: 9

How did O=C(Nc1ccc(Cl)c(Cl)c1)N1CCSC1c1ccco1 (configuration not stated) do in these assays?
TIM10 inh: 48*; PfHsp90 set2: -37; SKKanGAS inh: 4; tim10-1 inh: 24; NLRP3 yeast inh: 21; tim23-1 inh: 34; TIM10 conf: 31*

Results for O=C(NC(=S)Nc1sc2c(c1C(=O)O)CCCC2)c1ccccc1 ?
TIM10 inh: 5; PfHsp90 set2: 9; SKKanGAS inh: 11; tim10-1 inh: -32; NLRP3 yeast inh: 14; tim23-1 inh: 39

Results for Fc1ccc(Nc2nc(N/N=C/c3ccco3)nc(N3CCCCC3)n2)cc1 ?
TIM10 inh: 40*; PfHsp90 set2: -6; SKKanGAS inh: 68*; tim10-1 inh: 13; NLRP3 yeast inh: 23; tim23-1 inh: 41; TIM10 conf: 22

How did Cn1c(=O)c2c(nc(SCc3ccccc3)n2Cc2ccc(Cl)cc2)n(C)c1=O do in these assays?
TIM10 inh: 43*; PfHsp90 set2: -36; SKKanGAS inh: 80*; tim10-1 inh: 25; NLRP3 yeast inh: 8; tim23-1 inh: 12; TIM10 conf: 26

How did COc1ccc(S(=O)(=O)N2CCN(C(=O)c3cc(C)on3)CC2)cc1 do in these assays?
TIM10 inh: 9; PfHsp90 set2: 15; tim10-1 inh: 6; NLRP3 yeast inh: 21; tim23-1 inh: 2

Results for O=C1CN2C(=Nc3ccc(Br)cc3C2c2ccccc2)CCN1 (configuration not stated) ?
TIM10 inh: 19; PfHsp90 set2: 17; SKKanGAS inh: 1; tim10-1 inh: 14; NLRP3 yeast inh: 5; tim23-1 inh: -6

What do the screens show for `CCOc1ccc(NC(=S)N2CCCC2)cc1`?
TIM10 inh: 1; PfHsp90 set2: -1; tim10-1 inh: -4; NLRP3 yeast inh: 14; tim23-1 inh: -3

Results for CC(C)(C)C1CCC(=NNC(=S)Nc2cccnc2)CC1 (configuration not stated) ?
TIM10 inh: 44*; PfHsp90 set2: 8; SKKanGAS inh: -3; tim10-1 inh: 39; NLRP3 yeast inh: 14; tim23-1 inh: 48; TIM10 conf: 35*

Results for O=C(NCC1(c2ccccc2)CCCC1)c1ccc(Br)cc1 ?
TIM10 inh: 41*; PfHsp90 set2: -9; SKKanGAS inh: -3; tim10-1 inh: 35; NLRP3 yeast inh: 8; tim23-1 inh: 36; TIM10 conf: 13

Results for C=CCNC(=S)N/N=C(\C)c1cccc(OC)c1 ?
TIM10 inh: 41*; PfHsp90 set2: -10; SKKanGAS inh: 0; tim10-1 inh: 27; NLRP3 yeast inh: -1; tim23-1 inh: 44; TIM10 conf: 20
